This is an account of results in PubChem BioAssay AID686971 (National Center for Advancing Translational Sciences (NCATS), 2013).

The campaign covered roughly 360,000 compounds. About 7,500 (2.1%) were called active. Roughly 8% stayed inconclusive and do not appear here. This excerpt belongs to a sample that is enriched for actives. Unmarked numbers belong to inactive results. The call rests on the fitted dose curve; in most records, active means well fitted cell-killing curve with a large enough effect; inconclusive means small, poorly fitted or top-dose-only effect, or effect the other way, or another doubt; inactive means no such curve, though single readings can be large or run the other way.
Potency means the concentration at half of the fitted maximal effect.

The test is described as follows: qHTS for induction of synthetic lethality in tumor cells producing 2HG: qHTS for the HT-1080-IDH1KD cell line.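 On activity, negative = toxicity: 0% = DMSO wells and -100% = cell-free medium wells.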 The settings on record: HT-1080 IDH1 knockdown viability, ATP luminescence, 48 h; series mostly up to 46.1 µM; activity, negative = toxicity: at the top concentration. In short, it runs like this:
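IDH1KD HT-1080 cells, 750/well, RPMI + 5% FBS; compound pinned after 2 h settling; 48 h, 37 °C; CellTiter-Glo luminescence; % activity normalised to DMSO and no-cell wells; curves fitted, classed by r2 and efficacy.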
With `CC1=C(C(=O)N(C(C)C)C(C)C)CC(CC(=O)NCC2CCCCC2)C(=O)N1Cc1ccccc1` (stereo not given), the “activity, negative = toxicity” value was -0.475%.
As to `c1csc(CN2CCN(Cc3cccs3)C2c2cccs2)c1`, the activity, negative = toxicity was -1.16% [at 9.24 µM].
For `COc1ccccc1-n1nnnc1SCC(=O)NC(=O)Cc1ccccc1`, the “activity, negative = toxicity” value was 0.816%.
The same measure, in the same setting: the figure for `C/C(COc1ccccc1)=N\NC(=O)c1nnn(-c2nonc2N)c1-c1ccc(C)cc1` is -8.96%; for `CCCNC(=O)c1cc(C2CCCCN2C(=O)OC)on1` (stereo not given) it is 19.5%; for `Clc1ccc(-c2cccc3nccn23)cc1` it is 8.87%.
On the same count and under the same terms, the figure for `COc1cc(CNc2ncnc3c2ncn3[C@H]2CN(Cc3cccs3)C[C@@H](CO)O2)cc(OC)c1OC` is -13.4%; for `Clc1ccccc1Nc1nc(NCc2cccs2)nc2ccsc12` it is 1.77%.
With `COC(=O)c1ccc2nc(C3CCCCC3)c(Cc3cccc(F)c3)n2c1`, the “activity, negative = toxicity” value is -10.3%.
On the same count and under the same terms, the figure for `CCCNC(=O)C1CC(=O)N(c2ccc(OCc3ccccc3)cc2)C1` (stereo not given) is -6.41%; for `C[C@H]1CN([C@@H](C)CO)C(=O)CCCn2cc(nn2)CO[C@@H]1CN(C)S(=O)(=O)c1cccs1` it is 13.1%.
As for `CC(C)c1ccccc1OCC(O)CN(CC(O)COc1cccc2ccccc12)C(C)C` (stereo not given), the Potency was 25.9 µM (active).
As to `COc1ccc(-c2nc(-c3ccccc3)no2)c(OC)c1`, the Potency is 14.1 µM (active).
Consider `COc1ccc(CN2C[C@H]3CON(C)[C@H]3C[C@H]2c2ccc(-c3cccc(F)c3)cc2)cc1`, for which the “activity, negative = toxicity” value is -23%.
As to `COc1ccc(Br)cc1/C=N/NC(=O)c1cccc(S(=O)(=O)N2CCOCC2)c1`, the “activity, negative = toxicity” value is -20.3%.
On the same count and under the same terms, the figure for `COC(=O)C1C(=O)c2c([nH]c(C(=O)OCCSC)c2C)CC1C` (stereo not given) is 4.86%.
For the compound `CCc1nc2c(OCCOc3ccccc3)cccn2c1N(C)C(=O)c1ccccc1F`, the “activity, negative = toxicity” value was 5.45%.
On the same count and under the same terms, the figure for `CC(=O)Oc1ccc2c(c1)C(=O)c1ccccc1C2=O` is 7.51%.
In the case of `O=C(CCN1CCCCC1)Nc1ccc(F)c(F)c1`, the “activity, negative = toxicity” value is -0.711%.
The same measure, in the same setting: the figure for `O=C1CCCC2=C1C(c1ccccc1)n1c(s/c(=C/c3cccc(F)c3)c1=O)=N2` (stereo not given) is 20.1%; for `COCCCNC(=O)c1ccc(-c2c(C)noc2C)c2ccoc12` it is 0.623%.
On the same count and under the same terms, the figure for `Cc1cc(C(C)(C)C)cc(C)c1N` is 13.7%; for `CCN(CC)C(=O)C1=C(C)N(Cc2ccc(OC)cc2)C(=O)C(CC(=O)NCCCCc2ccccc2)C1` (stereo not given) it is -0.484%; for `O=C(O)CSc1nnc(-c2ccc3c(c2)OCO3)n1-c1ccccc1` it is 8.8%.
The same measure, in the same setting: the figure for `Cn1c(NC(=O)c2ccccc2)nc2ccccc21` is -20%.
Regarding `CC1(C(=O)NCc2ccc(F)c(F)c2)Cc2c(-c3ccc4c(c3)OCO4)ccnc2O1` (stereo not given), the Potency was 4.61 µM (active).
Take `COc1cc(OC)cc(C(=O)N[C@H](C(=O)Nc2nc3ccccc3[nH]2)C(C)C)c1`: the Potency is 1.3 µM (active).
As to `Cc1ccccc1C#CC1=CC(=O)CC(C)(C)C1`, the “activity, negative = toxicity” value is -9.77%.
With `Cc1cc(Nc2ccc(C)c(C)c2)n2ncnc2n1`, the “activity, negative = toxicity” value is -2.91%.
Still for that read-out and setting: with `CCOc1ccc(NC(=O)c2nc(SCC)ncc2Cl)cc1` the figure was -1.23%; with `COc1ccccc1CNC(=O)c1cc(=O)c2ccccc2o1`, -3.19%.
With `CC1(C)CC(N2CCN(C(c3ccccc3)c3ccccc3)CC2)=CC(=[N+]2CCCCC2)C1`, the Potency was 2.59 µM (active).
For the compound `CC(=O)NCC(=O)NC1CCCc2c1cnn2-c1ccccc1F` (stereo not given), the “activity, negative = toxicity” value was 4.51%.
`Cc1cn([C@H]2C[C@H](O)[C@@H](CNC(=O)[C@H](N)Cc3cccnc3)O2)c(=O)[nH]c1=O`: the “activity, negative = toxicity” value was 3.58%.
On the same count and under the same terms, with `COc1ccc(N2c3ccccc3CN(Cc3ccccc3)[C@@H](C)[C@H]2Cc2ccc(-c3ccccc3)cc2)cc1` the figure was 4.14%; with `COc1ccc(-c2nn(-c3ccccc3)cc2C(=O)Nc2nccs2)cc1OC`, -22.5%.
Turning to `CCC(=O)Nc1ccc2nc(C)n(Cc3ccccc3Cl)c(=O)c2c1`, the “activity, negative = toxicity” value is 0.259%.
Consider `CC1CC(NC(=S)N(C)C)CC(C)(C)C1` (stereo not given), for which the “activity, negative = toxicity” value was 3.3%.
On the same count and under the same terms, with `COc1ccc(CCNC(=O)/C(C#N)=C2\N=C(NC(=O)c3cccs3)c3ccccc32)cc1` the figure was -7.12%.
Still for that read-out and setting: with `COc1cc(CCN=Cc2ccccc2O)c([N+](=O)[O-])cc1OC` the figure was 20.8%; with `CC1(C)OC(=O)C2=C(C[C@@H](C3CCCC3)O[C@@H]2c2ccc(Cl)cc2)O1`, 8.76%.
As to `Oc1ccccc1-c1cc(-c2ccc(Cl)cc2)n[nH]1`, the Potency is 16.4 µM (active).
Take `O=c1cc(-c2ccccc2)[nH]c2cc(F)ccc12`: the Potency is 4.11 µM (active).
With `C[C@H](CO)N1C[C@H](C)[C@@H](CN(C)S(=O)(=O)c2ccc(F)cc2)OCc2cnnn2CCCC1=O`, the “activity, negative = toxicity” value was 0.103%.
On the same count and under the same terms, the figure for `O=C(COc1ccc(Br)cc1)OCC(=O)c1ccc[nH]1` is -0.3%; for `CCCc1cc(=O)[nH]c(SCC(=O)OCc2ccccc2)n1` it is 0.689%.
In the case of `CC[C@H]1CN2CCc3cc(OC)c(OC)cc3[C@@H]2C[C@@H]1C[C@H]1NCCc2cc(OC)c(OC)cc21`, the Potency is 0.13 µM (active).
As for `CCN1CCN(C(=O)CSc2ccc(C)cc2)CC1`, the “activity, negative = toxicity” value was 3.16%.
Same read-out and setting: with `O=C(NCc1ccccc1Cl)c1csc([C@@H]2O[C@H](CO)[C@@H](O)[C@H]2O)n1` the figure was 0.392%.
For the compound `CC(Nc1nc(C(F)(F)F)nc2ccccc12)c1cccs1` (stereo not given), the Potency was 16.4 µM (active).
